Measured values as given in PubChem BioAssay (Tox21).
Results filed as inconclusive are left out. Unmarked numbers belong to inactive results. Calls come from the whole dose curve; as a rule, active = well fitted activation curve with a large enough effect in the repeat runs; inconclusive = weak or mixed curves; inactive = flat fitted curve, though single readings scatter.

Assay: A CellTox Green Cytotoxicity Assay to monitor cytotoxicity in HEK293 cells - 40 hour (AID 1224871); note: nearly all actives have a fitted effect of over 45% in size
Conditions: CellTox Green fluorescence; series mostly up to 76.8 µM; cytotoxicity increase: at the top concentration
From the text: National Center for Advancing Translational Sciences [NCATS]
NIH Chemical Genomics Center [NCGC]
U.S. Environmental Protection Agency [EPA]
National Institutes of Environmental Health Sciences [NIEHS]
National Toxicology Program [NTP]
Cell-based models are critical for drug discovery. Determining the natural cytotoxic effects resulting from test compounds is an essential research activity. A CellTox Green Cytotoxicity Assay to monitor cytotoxicity in real time of continues cell culture during 40 hours of the compound treatment was used to screen Tox21 10K library compounds in Hek293 cells. CellTox Green Cytotoxicity Assay is a nonlytic, homogeneous, biofluorescent method to measure cytotoxicity in cell culture after experimental manipulation. The assay system uses a proprietary asymmetric cyanine dye that is excluded from viable cells but preferentially stains the dead cell's DNA. […] Viable cells produce no appreciable increases in fluorescence. Therefore, the fluorescence signal produced by the binding interaction with dead cell DNA is proportional to cytotoxicity.
The mixture of Hek293 cell suspension and reagents were dispensed at 600cells/6 ul/well in 1536-well tissue culture treated black solid bottom plates using a Multidrop dispenser. After the assay plates were incubated at a 37 C/5% CO2 incubator for 5 hours, 23 nL of compounds dissolved in DMSO, positive and negative controls was transferred to the assay plate by a pintool work station. The plates were incubated at 37 C for 40 hours. The fluorescence intensity were measured at 0h, 8h, 16h, 24h, 32h and 40h time points using ViewLux plate reader during compound treatment.
% is set by controls: 0 for no effect and ±100 for the full control effect.

Row | SMILES | cytotoxicity increase
1 | CCc1ncc(C)[nH]1 | 1.59%
2 | C[Si](C)(C)O[Si](O)(O)O | 3.5%
3 | CCCCCCCC(=O)N(C)C | -0.698%
4 | Cc1cc(C)c(N)c(Cl)c1 | 0.121%
5 | C=CCn1cc[n+](C)c1 | -4.63%
6 | Cc1ccc(Br)cc1 | 10.8%
7 | CC(C)CC(O)Cc1ccccc1 (stereo not given) | 6.14%
8 | CC(C)(C)c1ccc(C(=O)CCCCl)cc1 | 15.2% [at 35.3 µM]
9 | O=C(O)/C=C(\CC(=O)O)C(=O)O | 0.836% [at 35.3 µM]
10 | CC(C)OC(=O)C(C(=O)OC(C)C)=C1SC=CS1 | 12% [at 35.3 µM]
11 | C[C@@H]1NC(=O)[C@@H](N)CNC(=O)[C@H](C2CCNC(N)=N2)NC(=O)/C(=C/NC(N)=O)NC(=O)[C@H](CNC(=O)C[C@@H](N)CCCN)NC1=O (stereo not given in full) | 21.6% [at 0.29 µM]
12 | CC(C)(C)c1ccc(N)cc1 | 11.1%
13 | CC(C)(O)CCCC1=CCC(C=O)CC1 (stereo not given) | 0.0891%
14 | NC(=O)CC[C@@H](N)C(=O)O | -1.13% [at 35.3 µM]
15 | COC(=O)C(c1ccccc1Cl)N1CCc2sccc2C1 (stereo not given) | 7.93% [at 35.3 µM]
16 | CCCC(=O)OC | -1.77%
17 | CC(=O)c1ccc2ccc3ccccc3c2c1 | -13%
18 | C=C(C)C(=O)OCCCC | -1.76%
19 | NC[C@H]1O[C@H](O[C@H]2[C@H](O)[C@@H](O[C@H]3O[C@H](CO)[C@@H](O)[C@H](N)[C@H]3O)[C@H](N)C[C@@H]2N)[C@H](N)[C@@H](O)[C@@H]1O | -1.49% [at 15.8 µM]
20 | CCCCCCC(O)CO (stereo not given) | -16.8%

Row | SMILES | cytotoxicity increase
21 | CC/C=C/CCCCCCCCCCOC(C)=O | -0.919%
22 | CCCc1ncc(C(=O)O)s1 | 0.922% [at 35.3 µM]
23 | CN1CCN(C(=O)C2CCCCC2)CC1 | -2.62% [at 35.3 µM]
24 | CCCCc1ccc(Cl)cc1 | -16.4%
25 | CCCCCCCCS(=O)(=O)O | 7.52%
26 | c1cc2ccc3ccc4ccc5cccc6c(c1)c2c3c4c56 | -13.8% [at 2.72 µM]
27 | Cc1cc(N)no1 | -4.39%
28 | COC(=O)c1c(C)cc(O)c(C)c1O | 6.2%
29 | CC(=O)OC/C=C(/C)CCC=C(C)C | 10.5%
30 | CCOCCOCCOC(C)=O | 8.74%
31 | Cc1ccccc1C#N | -3.67%
32 | CCCCCCCCOCCC#N | 5.87%
33 | CCCCN1C(=O)c2ccccc2C1=O | -2.99%
34 | CC(C)(C)C(=O)CC(=O)C(C)(C)C | -22.8%
35 | C=CC(C)(CCC=C(C)C)OC(=O)C(C)C (stereo not given) | -10.5%
36 | CN1C(CCl)Nc2cc(Cl)c(S(N)(=O)=O)cc2S1(=O)=O (stereo not given) | -21.3% [at 35.3 µM]
37 | C=COCCCCO | -13%
38 | COC(=O)c1ccc(C(=O)O)cc1 | -7.2%
39 | NNC(=O)CCCCC(=O)NN | -15.7%
40 | Cc1cc2c(cc1CC(=O)c1sccc1S(=O)(=O)Nc1onc(C)c1Cl)OCO2 | -17% [at 35.3 µM]
